From PubChem BioAssay (NCI)
This is part of a sample that, as a whole, favours compounds with a hit. Of some 83,000 tested, about 20% had one in any assay.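 Plates (96-well) were seeded with cells, treated with compound at one concentration, and incubated for 48 hours before percent growth was determined.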 A number with no mark means an inactive call. Activity calls are given as the source filed them. How the source made its calls: active means growth percent below 10; inactive means the rest.

Experiments:
Experiment in all cases: NCI-60 one-dose screen, 48 h (100 = growth as untreated, 0 = no growth, -100 = all killed)
Conditions in all cases: 10 µM unless noted
HCT-15 colon = test system: HCT-15 colon
HT29 colon = test system: HT29 colon
SNB-75 CNS = test system: SNB-75 CNS
SNB-19 CNS = test system: SNB-19 CNS
U251 CNS = test system: U251 CNS
PC-3 prostate = test system: PC-3 prostate
SK-MEL-5 melanoma = test system: SK-MEL-5 melanoma
UACC-62 melanoma = test system: UACC-62 melanoma
LOX IMVI melanoma = test system: LOX IMVI melanoma
SK-MEL-28 melanoma = test system: SK-MEL-28 melanoma

Row | SMILES | growth (HCT-15 colon) | growth (HT29 colon) | growth (SNB-75 CNS) | growth (SNB-19 CNS) [%] | growth (U251 CNS) | growth (PC-3 prostate) | growth (SK-MEL-5 melanoma) | growth (UACC-62 melanoma) | growth (LOX IMVI melanoma) | growth (SK-MEL-28 melanoma)
1 | CC(O)c1cccc(/C(N)=N/C(N)=N/c2nc3ccccc3s2)c1 (stereo not given) | 56.7% | 110% | 80% | 89.3 | 74.2% | 64.9% | 83.4% | 87.8% | 64.3% | 100%
2 | Cc1ccc(C(=O)CSc2nnc(-c3ccc(-c4ccc(Cl)cc4)nc3C)o2)cc1 | 102% | 104% | 90.7% | 99.3 | 104% | 94.6% | 95% | 84.8% | 95.3% | 99.9%
3 | O=C1/C(=C/C=C/c2ccco2)SC(=S)N1Cc1ccccc1 | 65% | 110% | 84.7% | 89.2 | 92.3% | 101% | 98.8% | 82.1% | 96.4% | 101%
4 | COc1ccc(/C=N/NC(=O)CSc2nc(-c3cnccn3)cc(-c3cccs3)c2C#N)cc1OC | 89.1% | 60.9% | 81.9% | 78.1 | 21% | 80.8% | 34.8% | 19.8% | 59.9% | 98.2%
5 | COC(=O)CCSC1=C(C)C(=O)c2ccccc2C1=O | 58.5% | 110% | 89.6% | 96.5 | 85.1% | 72.6% | 84.2% | 70.9% | 52.2% | 106%
6 | O=C(CCCCCCN1CC(=O)N2[C@@H](C3CC3)c3[nH]c4ccccc4c3C[C@H]2C1=O)NO | 92.9% | 78.3% | 58.7% | 68.4 | 53.1% | 74.7% | 44.1% | 31.8% | 33.2% | 32.3%
7 | Nc1ncc(-c2ccc3ncnc(NCc4ccccc4)c3c2)cn1 | 42.8% | 55.3% | 41.2% | 52 | 64.1% | 34.7% | 48.6% | 44.8% | 38.6% | 57.6%
8 | O=c1c2cc(-c3ccc(F)cc3F)ccc2n(Nc2ccccc2)c(=O)n1-c1cccc(C(F)(F)F)c1 | 11.4% | 59.3% | -8.2% (active) | 11.5 | 9.58% (active) | 1.28% (active) | -53.7% (active) | 10.9% | -4.69% (active) | 29.5%
9 | C#C[C@]1(O)CC[C@H]2[C@@H]3CC=C4c5sc(Nc6cc(Cl)ccc6OC)nc5CC[C@]4(C)[C@H]3CC[C@@]21C | 16.3% | 34.9% | -1.39% (active) | 28.3 | 15.3% | -9.76% (active) | -43.9% (active) | -3.92% (active) | -71.7% (active) | -59.1% (active)
10 | COc1ccc(-c2c(C(N)=O)c(N)n(Cc3nc4ccccc4[nH]3)c(=O)c2C#N)c(OC)c1 | 98.4% | 113% | 88.3% | 98.7 | 97.2% | 97.4% | 97.3% | 91.6% | 96.4% | 109%
11 | O=C1Nc2ccccc2/C1=C/c1ccc(OCC(=O)c2ccccc2)cc1 | 96.8% | 117% | 73.8% | 94.6 | 100% | 82.9% | 97.7% | 87.1% | 94.5% | 100%
12 | CCCCCCNC(=O)Oc1ccc(/C(=C(/C)c2ccc(Cl)cc2)c2ccc(OCCN3CCCCCC3)cc2)cc1 | 9.59% (active) | 21.3% | 99.6% | 68.4 | 55.8% | 49.2% | 73.6% | 63.8% | 32.8% | 84%
13 | CCOC(=O)Nc1ccc2c(ccn2C(=O)c2cccc(F)c2)c1 | 29% | 1.15% (active) | 13.2% | 27.8 | 25.7% | 42% | 27.7% | 32.3% | 49.4% | 61.5%
